Assay results as given in PubChem BioAssay (EPA / NIEHS).
Values joined by “and” are separate entries in the source; they are usually repeats but may differ in a detail not shown here. Equal values may be shown once. Records with an inconclusive call do not appear. Active and inactive are the calls of the source. How the source made its calls: active means hit-call score of the fitted dose curve at least 0.9, where 1 is the maximum; inconclusive means response in the unintended direction; inactive means score below 0.9.

What was measured:
[1] = test system: Sodium/Iodide Symporter (NIS), SLC5A5 (gene 6528); experiment: CPHEA_Stoker_NIS_Inhibition_RAIU: CPHEA's Radioactive Iodide Uptake (RAIU) Assay for Sodium/Iodide Symporter (NIS) Inhibition, Stoker and Laws Labs (AID 2283841)
Method in brief: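 Iodide uptake through human NIS is measured in an engineered HEK293T line. Cells take up 125I (329pM final) for 2 hours at room temperature alongside chemicals at 0.001–100uM. Retained radioactivity is counted, and the signal is expressed against DMSO controls.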

[2] = CPHEA_Stoker_NIS_Cytotoxicity: Cytotoxicity Assessment for CPHEA's Radioactive Iodide Uptake (RAIU) Assay for Sodium/Iodide Symporter (NIS) Inhibition, Stoker and Laws Labs (AID 2283897);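 on AC50: active means loss of ATP signal versus DMSO meaning cytotoxicity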
Method in brief: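 ATP luminescence (Cell Titer Glo) measured viability, with loss of signal normalized to DMSO controls. Cells: hNIS-HEK293T-EPA, seeded 40 hours prior. Dosing: 0.001–100uM, 2 hours, room temperature, uptake buffer pH 7.4.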

[3] = target: frog Thyroid hormone Receptor alpha (TRa), thra-a (gene 397942) (UniProt P15204); experiment: ATG_frTRa_XSP2: Attagene TRANS-FACTORIAL Multi-Species (XSP2) HepG2 Assay for frog Thyroid hormone Receptor alpha (TRa) (AID 2283839);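 on AC50: AC50 reflects induction of frog TRa-driven reporter mRNA above DMSO baseline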
Sequence of frog Thyroid hormone Receptor alpha (TRa), thra-a (gene 397942) (P15204 whole entry, looked up, the tested form may be a part): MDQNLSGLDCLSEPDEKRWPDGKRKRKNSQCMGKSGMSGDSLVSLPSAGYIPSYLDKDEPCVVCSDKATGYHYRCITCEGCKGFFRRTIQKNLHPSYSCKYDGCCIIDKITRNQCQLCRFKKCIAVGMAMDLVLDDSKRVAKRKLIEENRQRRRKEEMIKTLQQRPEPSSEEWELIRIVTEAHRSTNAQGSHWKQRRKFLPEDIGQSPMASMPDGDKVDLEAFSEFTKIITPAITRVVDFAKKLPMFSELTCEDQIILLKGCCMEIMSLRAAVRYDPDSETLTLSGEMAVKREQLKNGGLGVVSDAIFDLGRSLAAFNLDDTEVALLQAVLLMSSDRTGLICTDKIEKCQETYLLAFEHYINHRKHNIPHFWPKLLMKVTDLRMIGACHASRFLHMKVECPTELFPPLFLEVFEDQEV
Method in brief: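 HepG2 cells transiently transfected with multiplexed GAL4-UAS reporter units expressing chimeric frog TRα-Gal4; reporter mRNA read 24 h after dosing by RT-PCR, FAM-labelled primer extension, HpaI digest and capillary electrophoresis. Gain of signal fitted versus DMSO.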

[4] = target: human Thyroid hormone Receptor beta (TRb), THRB (gene 7068) (UniProt P10828); experiment: ATG_hTRb_XSP2: Attagene TRANS-FACTORIAL Multi-Species (XSP2) HepG2 Assay for human Thyroid hormone Receptor beta (TRb) (AID 2283840);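 further: actives raise reporter mRNA so potency reflects agonist-like gain of signal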
Sequence of human Thyroid hormone Receptor beta (TRb), THRB (gene 7068) (P10828 whole entry, looked up, the tested form may be a part): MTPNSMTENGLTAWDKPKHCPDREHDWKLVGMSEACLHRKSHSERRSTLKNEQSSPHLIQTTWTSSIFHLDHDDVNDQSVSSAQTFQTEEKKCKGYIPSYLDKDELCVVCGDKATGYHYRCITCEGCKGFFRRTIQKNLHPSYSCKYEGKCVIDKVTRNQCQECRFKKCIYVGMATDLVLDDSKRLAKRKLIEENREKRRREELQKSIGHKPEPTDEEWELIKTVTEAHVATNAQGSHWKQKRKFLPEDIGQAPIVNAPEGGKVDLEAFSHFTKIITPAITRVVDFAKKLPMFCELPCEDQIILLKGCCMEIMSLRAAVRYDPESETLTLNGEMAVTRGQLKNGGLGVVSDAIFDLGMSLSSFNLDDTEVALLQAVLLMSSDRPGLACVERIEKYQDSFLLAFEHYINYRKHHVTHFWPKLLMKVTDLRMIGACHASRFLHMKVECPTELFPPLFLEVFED
Method in brief: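 HepG2 cells were transiently transfected with GAL4-UAS multiplexed reporter units expressing chimeric NR-Gal4 proteins, dosed 24 h; reporter mRNA was quantified by RT-PCR, fluorescent labeling, HpaI digestion and capillary electrophoresis, fitted for gain of signal versus DMSO.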

[5] = target: PGR (gene 5241) (UniProt P06401); experiment: TOX21_PR_BLA_Followup_Antagonist_ratio: Tox21 HEK293 Progesterone Receptor (PR) Antagonism Beta-lactamase Follow-Up Assay, Ratio (AID 2283934);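 further: PR-UAS-bla HEK293T cells stimulated with 1 nM R5020 agonist for 16 hr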
Sequence of PGR (gene 5241) (P06401 whole entry, looked up): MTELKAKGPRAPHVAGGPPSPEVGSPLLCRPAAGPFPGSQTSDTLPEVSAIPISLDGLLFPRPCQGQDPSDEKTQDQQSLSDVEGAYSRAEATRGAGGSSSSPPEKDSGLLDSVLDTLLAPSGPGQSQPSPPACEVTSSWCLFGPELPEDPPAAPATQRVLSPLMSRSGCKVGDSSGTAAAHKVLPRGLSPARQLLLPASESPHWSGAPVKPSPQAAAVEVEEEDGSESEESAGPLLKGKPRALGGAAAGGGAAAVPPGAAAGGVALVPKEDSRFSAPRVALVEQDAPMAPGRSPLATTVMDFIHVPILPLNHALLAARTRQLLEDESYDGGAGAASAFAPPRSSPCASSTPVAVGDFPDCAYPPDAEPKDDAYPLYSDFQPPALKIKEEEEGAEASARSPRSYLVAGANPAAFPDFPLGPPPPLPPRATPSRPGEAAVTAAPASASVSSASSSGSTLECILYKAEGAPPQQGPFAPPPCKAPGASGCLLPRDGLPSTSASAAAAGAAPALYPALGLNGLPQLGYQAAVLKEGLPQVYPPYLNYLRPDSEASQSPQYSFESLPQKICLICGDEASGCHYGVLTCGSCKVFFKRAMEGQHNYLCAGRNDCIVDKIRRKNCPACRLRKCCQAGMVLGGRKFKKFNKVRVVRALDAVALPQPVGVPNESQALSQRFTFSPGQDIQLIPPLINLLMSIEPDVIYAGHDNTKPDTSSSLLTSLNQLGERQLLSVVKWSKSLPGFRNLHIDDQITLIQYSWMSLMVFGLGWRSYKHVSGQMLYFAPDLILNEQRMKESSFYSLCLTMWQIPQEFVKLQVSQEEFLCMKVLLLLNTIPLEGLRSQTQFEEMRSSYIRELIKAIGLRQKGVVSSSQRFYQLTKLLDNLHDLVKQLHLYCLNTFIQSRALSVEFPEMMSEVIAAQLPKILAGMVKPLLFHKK
Method in brief: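 Measured in PR-UAS-bla HEK293T cells co-treated with compound and 1 nM promegestone for 16 hr; beta-lactamase ratio read after 2 h FRET substrate loading, with parallel CellTiter-Glo cytotoxicity.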

[6] = TOX21_PR_BLA_Followup_Agonist_viability: Viability Assessment in the Tox21 HEK293 Progesterone Receptor (PR) Agonism Beta-lactamase Follow-Up Assay (AID 2283935);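 further: signal loss means lower viability so actives are cytotoxic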
Method in brief: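 Viability is read as CellTiter-Glo luminescence, where loss of signal indicates cytotoxicity. The cells are PR-UAS-bla HEK293T given compounds for 16 hr at 37C and 5% CO2, in the same wells used for the bla readout.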

[7] = TOX21_PR_BLA_Followup_Antagonist_viability: Viability Assessment in the Tox21 HEK293 Progesterone Receptor (PR) Antagonism Beta-lactamase Follow-Up Assay (AID 2283936);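 further: cells exposed to compound with R5020 agonist for 16 h; hits lower the luminescence signal meaning cytotoxicity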
Method in brief: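 PR-UAS-bla HEK293T cells in medium with 2% charcoal-stripped FBS were treated with compounds plus R5020 for 16 hr at 37C. After the beta-lactamase read, CellTiter-Glo was added to the same wells and luminescence read after 30 min at room temperature.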

[8] = target: PGR (gene 5241) (UniProt P06401); experiment: TOX21_PR_BLA_Followup_Agonist_ratio: Tox21 HEK293 Progesterone Receptor (PR) Agonism Beta-lactamase Follow-Up Assay, Ratio (AID 2283933)
Method in brief: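 Ratio-based beta-lactamase reporter signal after 16 hr compound treatment of PR-UAS-bla HEK293T cells at 37C. Substrate loading lasted 2 hr at room temperature.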

[9] = target: zebrafish Thyroid Hormone Receptor beta (TRb), thrb (gene 30607) (UniProt Q9PVE4); experiment: ATG_zfTRb_XSP2: Attagene TRANS-FACTORIAL Multi-Species (XSP1) HepG2 Assay for zebrafish Thyroid Hormone Receptor beta (TRb) (AID 2283836);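 on AC50: potency for induction of reporter signal above DMSO so agonist direction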
Sequence of zebrafish Thyroid Hormone Receptor beta (TRb), thrb (gene 30607) (Q9PVE4 whole entry, looked up): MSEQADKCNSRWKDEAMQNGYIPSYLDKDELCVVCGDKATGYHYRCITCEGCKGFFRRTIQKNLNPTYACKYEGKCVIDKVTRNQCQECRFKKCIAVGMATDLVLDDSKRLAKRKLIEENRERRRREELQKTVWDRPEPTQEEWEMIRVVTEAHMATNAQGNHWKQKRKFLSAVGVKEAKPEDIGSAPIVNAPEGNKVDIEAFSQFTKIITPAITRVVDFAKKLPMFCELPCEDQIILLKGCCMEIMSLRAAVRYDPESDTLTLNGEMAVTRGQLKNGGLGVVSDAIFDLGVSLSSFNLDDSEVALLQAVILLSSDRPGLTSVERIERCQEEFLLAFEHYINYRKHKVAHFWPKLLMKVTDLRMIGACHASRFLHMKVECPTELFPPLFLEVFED
Method in brief: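 Multiplexed trans-activation in HepG2 cells, 24 h treatment, with reporter mRNA read by RT-PCR and capillary electrophoresis. Gain-of-signal against DMSO.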

[10] = ATG_XTT_Cytotoxicity_XSP2: Cytotoxicity Assessment in the Attagene TRANS-FACTORIAL Multi-Species (XSP2) HepG2 Assay (AID 2283837)
Method in brief: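 XTT-based cell number read-out in human HepG2 liver cells carrying transfected reporter units, measured 24 h after chemical dosing. Activity is signal loss versus DMSO baseline.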

[11] = target: human Thyroid hormone Receptor alpha (TRa), THRA (gene 7067) (UniProt P10827); experiment: ATG_hTRa_XSP2: Attagene TRANS-FACTORIAL Multi-Species (XSP2) HepG2 Assay for human Thyroid hormone Receptor alpha (TRa) (AID 2283838)
Sequence of human Thyroid hormone Receptor alpha (TRa), THRA (gene 7067) (P10827 whole entry, looked up, the tested form may be a part): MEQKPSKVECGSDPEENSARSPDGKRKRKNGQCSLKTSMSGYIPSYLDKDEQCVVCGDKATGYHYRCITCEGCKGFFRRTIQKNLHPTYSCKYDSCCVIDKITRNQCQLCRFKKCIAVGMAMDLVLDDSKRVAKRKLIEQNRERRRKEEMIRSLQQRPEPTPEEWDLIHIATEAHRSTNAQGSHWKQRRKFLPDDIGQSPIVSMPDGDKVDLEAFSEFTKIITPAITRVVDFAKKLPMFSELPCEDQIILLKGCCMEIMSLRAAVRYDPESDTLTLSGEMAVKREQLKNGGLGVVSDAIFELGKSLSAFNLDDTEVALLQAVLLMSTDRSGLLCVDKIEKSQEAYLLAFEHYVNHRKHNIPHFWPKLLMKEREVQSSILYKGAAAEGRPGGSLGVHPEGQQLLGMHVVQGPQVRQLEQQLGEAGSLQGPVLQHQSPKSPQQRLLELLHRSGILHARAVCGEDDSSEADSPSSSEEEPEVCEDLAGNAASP
Method in brief: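 Gain-of-signal in reporter mRNA, relative to DMSO, after 24 h dosing of transfected HepG2; quantitation by RT-PCR fragment analysis on capillary electrophoresis.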

## CC(=O)[C@H]1CC[C@H]2[C@@H]3CCC4=CC(=O)CC[C@]4(C)[C@H]3CC[C@]12C
[1]
  AC50: 84.4 µM (active)
[2]
  AC50: 9.92 µM (active)

## CC(C)CCCCCCc1ccc(O)cc1
[3]
  outcome: inactive
[4]
  outcome: inactive
[1]
  outcome: inactive
[2]
  outcome: inactive
[5]
  outcome: inactive
[6]
  outcome: inactive
[7]
  outcome: inactive

## CCCCOC(=O)[C@@H](C)Oc1ccc(Oc2ccc(C(F)(F)F)cn2)cc1
[1]
  outcome: inactive
[2]
  outcome: inactive

## C[C@]12CC[C@@H]3c4ccc(O)cc4C[C@@H](CCCCCCCCCS(=O)CCCC(F)(F)C(F)(F)F)[C@H]3[C@@H]1CC[C@@H]2O (stereo partly drawn)
[8]
  outcome: inactive
[5]
  AC50: 4.06 µM (active)

## CCCCC(CC)CN1C(=O)C2C3C=CC(C3)C2C1=O (stereo not drawn)
[3]
  outcome: inactive
[1]
  outcome: inactive
[2]
  AC50: 50 µM (active)

## CCOC(=O)NCCOc1ccc(Oc2ccccc2)cc1
[1]
  AC50: 40.2 µM (active)
[2]
  AC50: 34 µM (active)

## c1ccc(Nc2ccccc2)cc1
[1]
  outcome: inactive
[2]
  outcome: inactive

## CCCCOC(=O)C(C)Oc1ccc(Oc2ccc(C(F)(F)F)cn2)cc1 (stereo not drawn)
[1]
  outcome: inactive
[2]
  outcome: inactive

## CCCN(CCC)c1c([N+](=O)[O-])cc(C(F)(F)F)c(N)c1[N+](=O)[O-]
[1]
  AC50: 31.8 µM (active)
[2]
  AC50: 47.8 µM (active)

## O=C(Nc1ccc([N+](=O)[O-])cc1Cl)c1cc(Cl)ccc1O
[1]
  AC50: 0.111 µM (active)
[2]
  outcome: inactive

## Cc1nn(C)c(Oc2ccccc2)c1C=NOCc1ccc(C(=O)OC(C)(C)C)cc1
[1]
  outcome: inactive
[2]
  outcome: inactive

## N[C@@H](Cc1cc(I)c(Oc2ccc(O)c(I)c2)c(I)c1)C(=O)O
[9]
  AC50: 0.339 nM (active) and 77 nM (active)
[10]
  outcome: inactive
[3]
  AC50: 0.185 nM (active) and 197 nM (active)
[1]
  outcome: inactive
[2]
  outcome: inactive

## CN(C)C(=O)Nc1ccc(Cl)c(Cl)c1
[9]
  outcome: inactive
[10]
  outcome: inactive
[11]
  outcome: inactive
[3]
  outcome: inactive
[4]
  outcome: inactive

## COC(=O)CSc1cc(N=c2sc(=O)n3n2CCCC3)c(F)cc1Cl
[1]
  outcome: inactive
[2]
  outcome: inactive

## Oc1ccc(C(c2ccc(O)cc2)C(Cl)(Cl)Cl)cc1
[9]
  outcome: inactive
[3]
  outcome: inactive
[4]
  outcome: inactive
[1]
  AC50: 50 µM (active)
[2]
  AC50: 39.9 µM (active)

## CCOC(=O)C(C)Oc1ccc(Oc2cnc3cc(Cl)ccc3n2)cc1 (stereo not drawn)
[1]
  outcome: inactive
[2]
  outcome: inactive

## S=C(S)NCCNC(=S)S.[Mn+2].[S-]C([S-])=NCCN=C([S-])[S-].[Zn+2]
[1]
  outcome: inactive
[2]
  outcome: inactive

## C#CCOC(=O)[C@@H](C)Oc1ccc(Oc2ncc(Cl)cc2F)cc1
[1]
  outcome: inactive
[2]
  outcome: inactive

## CCCCOCCOCCOCc1cc2c(cc1CCC)OCO2
[1]
  outcome: inactive
[2]
  outcome: inactive

## N#CSCSc1nc2ccccc2s1
[1]
  AC50: 50 µM (active)
[2]
  outcome: inactive

## O=C(c1ccc(O)cc1O)c1ccc(O)cc1O
[9]
  outcome: inactive
[3]
  outcome: inactive
[4]
  outcome: inactive
[8]
  outcome: inactive
[5]
  AC50: 58.1 µM (active)
[7]
  outcome: inactive

## CCCN(CCC)C(=O)SCC
[1]
  outcome: inactive
[2]
  outcome: inactive
